Test results published in PubChem BioAssay AID588664 (The Scripps Research Institute Molecular Screening Center, 2011).
The campaign covered roughly 360,000 compounds. About 1,400 (0.39%) were called active. This is one part of a sample in which actives are shown more often than they occur. A number with no mark means an inactive call. Rule as the data show it: active = inhibition above about 5% (passing the limit was not always enough); inactive = the rest.

What follows are compounds tested against Tyrosine-protein kinase ABL1 (Homo sapiens) + Ras and Rab interactor 1 (Homo sapiens) (UniProt P00519+Q13671) (assay: disruptors of human Abl and Rin1 association – biochemical, TR-FRET, primary screen (AID 588664)). Conditions: TR-FRET Rin1/Abl binding, at 7.35 µM, hits give high values.
Sequence of Tyrosine-protein kinase ABL1 (Homo sapiens) + Ras and Rab interactor 1 (Homo sapiens) (P00519 whole entry, looked up): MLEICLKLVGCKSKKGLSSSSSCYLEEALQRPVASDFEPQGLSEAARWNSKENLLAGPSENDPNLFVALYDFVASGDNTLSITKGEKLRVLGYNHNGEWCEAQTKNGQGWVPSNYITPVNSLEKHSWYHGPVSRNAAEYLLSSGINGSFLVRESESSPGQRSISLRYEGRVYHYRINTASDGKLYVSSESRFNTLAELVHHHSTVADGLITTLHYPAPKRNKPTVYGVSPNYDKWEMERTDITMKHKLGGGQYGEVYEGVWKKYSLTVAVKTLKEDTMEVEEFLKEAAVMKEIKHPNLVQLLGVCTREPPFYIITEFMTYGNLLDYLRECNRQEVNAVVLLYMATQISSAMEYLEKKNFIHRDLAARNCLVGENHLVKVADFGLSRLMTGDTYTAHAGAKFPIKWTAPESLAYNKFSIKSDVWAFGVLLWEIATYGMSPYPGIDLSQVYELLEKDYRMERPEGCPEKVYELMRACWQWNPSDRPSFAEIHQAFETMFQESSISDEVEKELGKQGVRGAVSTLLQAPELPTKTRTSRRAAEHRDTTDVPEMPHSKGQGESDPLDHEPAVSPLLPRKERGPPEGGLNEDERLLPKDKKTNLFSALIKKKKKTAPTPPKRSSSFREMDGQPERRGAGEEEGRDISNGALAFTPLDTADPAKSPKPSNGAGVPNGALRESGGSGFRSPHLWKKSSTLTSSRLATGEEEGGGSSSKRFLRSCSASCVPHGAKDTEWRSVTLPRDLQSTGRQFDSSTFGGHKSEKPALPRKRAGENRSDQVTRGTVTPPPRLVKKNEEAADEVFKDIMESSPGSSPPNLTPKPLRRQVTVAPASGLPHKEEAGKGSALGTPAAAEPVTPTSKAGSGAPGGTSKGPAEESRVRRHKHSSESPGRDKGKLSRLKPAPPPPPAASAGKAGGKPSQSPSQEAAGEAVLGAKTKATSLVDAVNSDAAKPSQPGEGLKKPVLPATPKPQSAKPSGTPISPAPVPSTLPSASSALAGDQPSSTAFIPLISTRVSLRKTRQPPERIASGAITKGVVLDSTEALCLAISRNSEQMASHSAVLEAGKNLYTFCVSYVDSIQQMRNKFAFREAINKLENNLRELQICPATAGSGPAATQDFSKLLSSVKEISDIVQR
Sequence of Tyrosine-protein kinase ABL1 (Homo sapiens) + Ras and Rab interactor 1 (Homo sapiens) (Q13671 whole entry, looked up): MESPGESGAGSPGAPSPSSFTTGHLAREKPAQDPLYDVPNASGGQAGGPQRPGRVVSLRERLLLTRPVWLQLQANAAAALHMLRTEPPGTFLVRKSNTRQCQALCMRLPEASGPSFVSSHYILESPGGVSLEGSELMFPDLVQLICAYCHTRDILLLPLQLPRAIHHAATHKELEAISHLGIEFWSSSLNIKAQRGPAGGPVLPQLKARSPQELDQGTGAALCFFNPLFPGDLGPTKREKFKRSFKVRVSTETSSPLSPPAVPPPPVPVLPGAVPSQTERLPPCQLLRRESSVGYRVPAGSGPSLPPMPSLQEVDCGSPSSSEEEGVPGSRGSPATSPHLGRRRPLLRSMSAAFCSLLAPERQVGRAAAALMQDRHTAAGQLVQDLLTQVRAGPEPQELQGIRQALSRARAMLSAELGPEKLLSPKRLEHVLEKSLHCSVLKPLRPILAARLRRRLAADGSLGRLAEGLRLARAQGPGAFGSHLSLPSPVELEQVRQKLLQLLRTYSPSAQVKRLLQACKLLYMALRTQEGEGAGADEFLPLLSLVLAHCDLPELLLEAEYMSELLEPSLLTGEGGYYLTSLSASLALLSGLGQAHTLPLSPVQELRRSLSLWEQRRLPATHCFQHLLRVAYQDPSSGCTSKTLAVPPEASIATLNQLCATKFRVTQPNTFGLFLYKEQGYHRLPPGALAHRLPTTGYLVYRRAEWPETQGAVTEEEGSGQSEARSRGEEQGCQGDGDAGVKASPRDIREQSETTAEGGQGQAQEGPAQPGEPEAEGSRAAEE
In the case of `O=C(CCN1C(=O)[C@H]2CC=CC[C@H]2C1=O)NCc1nc(-c2ccccc2)no1`, the inhibition is reported as 4.64%.
With `Cc1cccc(C)c1NC(=O)CSc1nc2c([nH]1)c(=O)n(C)c(=O)n2C` the inhibition was 0.29%.
`COC(=O)c1ccc(COC(=O)C2CCN(S(=O)(=O)c3c(Cl)cccc3Cl)CC2)o1` was tested, and the inhibition was 15.2% (active).
With `O=c1c2c(nc3n1CCCCC3)sc1c(O)cccc12` the inhibition was 12.3% (active).
For `CCn1c(SCC(=O)Nc2ccc(OC)c(OC)c2)nnc1-c1c[nH]c2ccccc12`, the inhibition was 3.38%.
With `COc1ccc(OCCn2ccnc2C)cc1` the inhibition was 1.4%.
For `C[C@H](NC(=O)[C@@H]1Cc2ccccc2CN1C(=O)OC(C)(C)C)C(=O)NC1CCCC1`, the inhibition was -1%.
In the case of `NC(=O)C1CCN(C(=O)c2cn(-c3ccccc3)nc2-c2cccnc2)CC1`, the inhibition is reported as 2.02%.
`NS(=O)(=O)c1ccc(CCNC(=O)Nc2ccc(Cl)cc2)cc1` was tested, and the inhibition was 7.48% (active).
`O=C(Cn1cnc2cc([N+](=O)[O-])ccc2c1=O)NC(=O)NCc1ccccc1` gave an inhibition of -4.46%.
Compound `Cc1nn(Cc2ccccc2)c(C)c1C(=O)N1CCN(CC(=O)Nc2ccccc2Cl)CC1` has an inhibition of 2.44%.
`Cc1nn(C)c(Cl)c1CN1CCC(Oc2ccc(C(=O)N3CCCC3)cc2)CC1` gave an inhibition of -0.88%.
For `O=C(COc1ccc(S(=O)(=O)NCCc2ccccc2)cc1)N1CCCC1`, the inhibition was 7.8% (active).
Compound `C=CCNC(=O)c1ccccc1NC(=O)c1ccc(Cl)c(S(=O)(=O)Nc2cccc(C)c2C)c1` has an inhibition of 3.96%.
For `OCC(CO)(CO)NCc1ccc(-c2ccccc2)cc1`, the inhibition was -1.05%.
With `O=c1ccc2c(-c3ccccc3S(=O)(=O)O)c3ccc(O)c(O)c3oc-2c1O` the inhibition was 52.3% (active).
In the case of `COc1ccccc1NC(=O)CSc1nnc(-c2ccoc2C)n1CCc1ccccc1`, the inhibition is reported as 4.08%.
`CC(C)Cn1cnc2c1c(=O)n(CC(O)c1ccccc1)c(=O)n2CC(C)C` (stereo not drawn) was tested, and the inhibition was 2.26%.
`CCN(CC)CCCNC(=O)c1cn(C)c2ccc(S(=O)(=O)N(C)C3CCCCC3)cc2c1=O` was tested, and the inhibition was 2.19%.
`CC(NS(=O)(=O)c1ccc(OCC(=O)N2CCCC2)cc1)c1ccccc1` (stereo not drawn) was tested, and the inhibition was 1.07%.
`COc1ccc(NC(=O)C2CCC(CNS(=O)(=O)c3csc(C(N)=O)c3)CC2)cc1OC` (stereo not drawn) was tested, and the inhibition was -0.76%.
`O=Nc1c(O)cc(O)c2ccccc12` was tested, and the inhibition was 12.5% (active).
`Nc1nc2cc(Cl)ccc2n1N` was tested, and the inhibition was -1.62%.
For `CNC(=S)NNC(=O)c1ccc(N(C)C)cc1`, the inhibition was 0.47%.
With `O=C(C=CC(=O)Nc1ccc(F)cc1F)Nc1ccc(F)cc1F` the inhibition was -1.65%.
`C#CCOCCOCCOCCNc1nc(N2CCN(C(=O)C(Cc3ccc(O)cc3)n3cc(C(N)CC(C)C)nn3)CC2)nc(N2CCN(C(=O)C(Cc3ccc(O)cc3)n3cc(C(N)C(C)CC)nn3)CC2)n1` (stereo not drawn) was tested, and the inhibition was 14.3% (active).
`O=C(c1cn(-c2ccccc2)nc1-c1cc2ccccc2oc1=O)N1CCOCC1` was tested, and the inhibition was 8.23% (active).
In the case of `CN(C)c1ccc(/C=N/NC(=O)C(O)c2ccc(Br)cc2)cc1` (stereo not drawn), the inhibition is reported as 0.79%.
With `Cc1cccc(N(C)C(=O)CN2C(=O)COc3ccc(S(=O)(=O)N4CCCCCC4)cc32)c1` the inhibition was 9.47% (active).
With `Oc1c(CN2CCN(c3ccc(F)cc3)CC2)cc(Cl)c2cccnc12` the inhibition was 5.47% (active).
Compound `Cn1nc([N+](=O)[O-])nc1Sc1ccc(C(C)(C)C)cc1` has an inhibition of -6.46%.
`CN(C1CCS(=O)(=O)C1)S(=O)(=O)c1ccc2ccccc2c1` (stereo not drawn) was tested, and the inhibition was 0.18%.
With `Cc1ccc(C(=O)CSc2nc3ccccc3c(=O)n2N)o1` the inhibition was -0.26%.
For `Cc1ccccc1-c1ccc2c(c1)O[C@@H](CN(C)Cc1ccc(C(=O)O)cc1)[C@@H](C)CN([C@H](C)CO)S2(=O)=O`, the inhibition was 1.11%.
With `O=c1cc(CO)oc(CN2CCC(Cc3ccccc3)CC2)c1O` the inhibition was 30.9% (active).
Compound `Fc1cccc(Cl)c1COc1ccc(-c2nnco2)cc1` has an inhibition of 0.01%.
`O=C(CNCc1ccco1)Nc1cc(S(=O)(=O)N2CCOCC2)ccc1N1CCCC1` was tested, and the inhibition was 5.51% (active).
Compound `CS(=O)(=O)N1CCN(C(=O)CSc2ccccc2)CC1` has an inhibition of 2.46%.
Work on `C=CCN1C(=O)c2ccc(C(=O)N3CCC(C(=O)OCC)CC3)cc2C1=O` yielded an inhibition of 2.75%.
`NC1=CC(=O)C(=O)c2cccnc21` was tested, and the inhibition was 17.2% (active).
`Cc1ccc(C2CC(c3cccc(Br)c3)n3nc(N)nc3N2)cc1` (stereo not drawn) gave an inhibition of 1.76%.
For `C=CCn1c(SCC(=O)CC(=O)OCC)nc2cc(C(=O)N3CCC(C(N)=O)CC3)ccc2c1=O`, the inhibition was -1.96%.
Work on `Cc1ccc(S(=O)(=O)C2(S(=O)(=O)c3ccc(C)cc3)CCCC2)cc1` yielded an inhibition of 1.29%.
For `Cc1c(CCC(=O)O)c(=O)oc2c(C)c(OCc3ccccc3Cl)ccc12`, the inhibition was 1.81%.
`Cc1c(NC(=O)C(C)OC(=O)c2ccccc2O)c(=O)n(-c2ccccc2)n1C` (stereo not drawn) gave an inhibition of -1.15%.
For `COCCNC(=O)CSc1nc(N)c(NC(=O)c2ccco2)c(=O)[nH]1`, the inhibition was -1.82%.
For `OC[C@@H]1CN(Cc2ccc(Cl)cc2)C[C@H](n2cnc3c(NCc4ccncc4)ncnc32)O1`, the inhibition was 7.27% (active).
Work on `CCOC(=O)C1=C(COC(=O)[C@H](C)NS(=O)(=O)c2ccccc2F)NC(=O)NC1C` (stereo partly drawn) yielded an inhibition of 2.47%.
Work on `O=C1NC[C@@H](c2ccccc2)OC(=O)[C@H](Cc2ccc(F)cc2)CC/C=C/C[C@H]1CC(=O)N(CCO)Cc1ccccc1` yielded an inhibition of -0.64%.
With `CCOc1ccc(CNC(=O)C2CCCN(c3nnc(C)c4c(C)n(-c5ccccc5)nc34)C2)cc1` (stereo not drawn) the inhibition was 20.2% (active).
In the case of `CCOC(=O)CN1CCC(c2ccccc2)CC1`, the inhibition is reported as 1.17%.
`Cc1noc(C)c1COC(=O)c1cc2ccccc2cc1O` showed an inhibition of 1.08%.
In the case of `Cc1c(C(=O)Nc2ccccc2)sc2nc3n(c(=O)c12)CCCCC3`, the inhibition is reported as -0.6%.
In the case of `O=C(CCNC(=O)c1ccc([N+](=O)[O-])cc1)NC1CCCCC1`, the inhibition is reported as -2.29%.
With `O=C(Oc1c(-c2ccco2)oc2ccccc2c1=O)c1cccnc1` the inhibition was 0.23%.
`COC(=O)c1c(NC(=O)c2ccc(S(=O)(=O)N3CCOCC3)cc2)sc2c1CCN(C(C)C)C2` showed an inhibition of 5.81%.
`CCNS(=O)(=O)c1ccc(NC(=O)c2cncc(Br)c2)cc1` gave an inhibition of -2.97%.
`COc1ccc(C)cc1NC(=S)N1CCOCC1` gave an inhibition of -0.53%.
`CC1(C)C=Cc2c(ccc3c2OC[C@@H](c2ccc(O)cc2O)C3)O1` showed an inhibition of -2.38%.
`O=[N+]([O-])c1cc(C(F)(F)F)ccc1NCCc1ccncc1` gave an inhibition of -3.62%.
In the case of `CCCn1c(N)c(C(=O)CSc2nnc(-c3cccnc3)n2-c2ccc(C)cc2C)c(=O)[nH]c1=O`, the inhibition is reported as 12.2% (active).
`Cc1cccc(C)c1NC(=O)CSc1nnc(-c2ccccc2)n1Cc1ccc2c(c1)OCO2` gave an inhibition of 8.78%.
Compound `CCCn1c(N)c(C(=O)CSc2nnc3n2CCCCC3)c(=O)[nH]c1=O` has an inhibition of 6.59%.
Compound `O=C(CSc1nc(C2CC2)nc2ccccc12)Nc1cccc(O)c1` has an inhibition of -0.76%.
`COc1ccc(CNC(=O)c2cc(C(=O)C3CC3)c[nH]2)cc1` was tested, and the inhibition was 11.6% (active).
With `CCOC(=O)N1CCN(C(=O)C2CCN(Cc3ccc(OC)cc3OC)CC2)CC1` the inhibition was 0.29%.
Compound `COc1ccc(Cl)cc1-n1c(=S)sc2c(=O)n(-c3ccc(F)cc3)c(SCC(=O)O)nc21` has an inhibition of 3.75%.
`CNC1(c2nnnn2-c2c(C)cccc2C)CCOC(C)(C)C1` (stereo not drawn) was tested, and the inhibition was -2.89%.
With `CC(C)Cn1c(N2CCN(C(=O)/C=C/c3ccccc3)CC2)nc2ccccc21` the inhibition was 0.97%.
`COc1ccc(NC(=O)C(C)N2c3cccc4cccc(c34)S2(=O)=O)c(OC)c1` (stereo not drawn) was tested, and the inhibition was 0.54%.
Work on `C[C@@H]1CN([C@@H](C)CO)C(=O)CCCn2nncc2CO[C@H]1CN(C)C(=O)Nc1ccc(C(F)(F)F)cc1` yielded an inhibition of -1.77%.
In the case of `COCCNC(=O)Nc1ccc2nc(-c3ccco3)c(-c3ccco3)nc2c1`, the inhibition is reported as 8.86% (active).
With `CCOC(=O)C1CCCN(C(=O)c2ccc(C)c(S(=O)(=O)N3CCCCC3)c2)C1` (stereo not drawn) the inhibition was 2.16%.
`CSc1ncnc2c1ncn2CCCNCC1CCCCC1` was tested, and the inhibition was -2.89%.
Work on `Cc1ccccc1N1CCN(C(=O)c2cccnc2)CC1` yielded an inhibition of 1.88%.
Work on `O=S1(=O)CCN(C2CCCCCCCCCCC2)CC1` yielded an inhibition of 1.94%.
`CC1=C[C@H]2Cc3cc(C)cc(C)c3S(=O)(=O)[C@@H]2C=C1` was tested, and the inhibition was 3.36%.
With `COc1ccc(NC(=O)CSCc2ccc([N+](=O)[O-])cc2)cc1OC` the inhibition was 0.28%.
For `Cc1nn(-c2ncc(C(F)(F)F)cc2Cl)c(=O)n1-c1ccccc1`, the inhibition was 7.67% (active).
For `O=C(O)CC1S/C(=N\N=C/c2ccccc2O)N(c2ccc(O)cc2)C1=O` (stereo not drawn), the inhibition was 1.65%.
For `NC(=O)C[C@@H]1NC(=O)CNC(=O)c2cc([N+](=O)[O-])cc(I)c2NCCC(C(N)=O)NC1=O` (stereo partly drawn), the inhibition was -0.35%.
`CCOC(=O)Cc1ncccc1C(=O)Nc1ccc(OC(F)(F)F)cc1` gave an inhibition of -0.49%.
`COc1ccc(C(CNC(=O)c2cc3c(s2)CCCC3)N2CCOCC2)cc1` (stereo not drawn) was tested, and the inhibition was -1.94%.
`COC(=O)C1=C(N)Oc2c(oc(CO)cc2=O)C1c1c(F)cccc1Cl` (stereo not drawn) gave an inhibition of 1.15%.
In the case of `Nc1cc(=O)c2[nH]cnc2[nH]1`, the inhibition is reported as 16.4% (active).
`CCCCN(CC)CCNC(=O)c1[nH]c(C)c(C(C)=O)c1C` was tested, and the inhibition was 6.51%.
`CNS(=O)(=O)c1ccc(NC(=O)Nc2ccc3c(c2)OCO3)cc1` showed an inhibition of -0.38%.
`O=c1[nH]nc(Cc2ccccn2)c2ccccc12` gave an inhibition of 1.04%.
